Holding throughout (assay): DAPPL (digital affinity profiling via proximity ligation, sequencing); 10 mM Tris-HCl pH 7.5, 50 mM NaCl, 1 mM DTT, 4% glycerol, room temperature, 30 min; GST-TFs on glutathione beads, 16-mer random dsDNA library, 0.1% formaldehyde crosslink after washing; high values mean tight binding
For assay [1], the target named is T1, FEV (Homo sapiens, UniProt Q99581 1-238).
T1 sequence: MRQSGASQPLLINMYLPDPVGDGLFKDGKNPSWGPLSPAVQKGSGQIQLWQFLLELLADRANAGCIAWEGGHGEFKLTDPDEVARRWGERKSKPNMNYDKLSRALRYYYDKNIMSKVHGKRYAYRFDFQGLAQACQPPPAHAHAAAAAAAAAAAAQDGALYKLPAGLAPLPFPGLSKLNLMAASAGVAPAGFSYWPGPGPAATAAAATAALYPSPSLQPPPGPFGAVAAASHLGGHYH
The conditions noted are these: protein: recombinant; tags: N-terminal GST; dsDNA, one strand shown. Summed up:
(§1)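 Yeast served to express human transcription factors as GST fusions, which were then captured on glutathione beads and labelled with DNA barcodes. Pooled with a tag-only sample, they were incubated with 200 nmole of a 16-mer random double-stranded DNA library for 30 min at room temperature in Tris/NaCl/DTT/glycerol buffer, washed, crosslinked with 0.1% formaldehyde, ligated by proximity, amplified by PCR and sequenced. Dividing each hexamer's read frequency for a factor by its frequency for the tag-only sample gives the binding signal.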

Assay [2] deals with ETV5 (Homo sapiens, UniProt P41161 1-510). The note with it: protein: recombinant; tags: N-terminal GST; dsDNA, one strand shown. In outline:
as §1

In assay [3] the target is HSF1 (Homo sapiens, UniProt Q00613 1-529). The conditions noted are these: protein: recombinant; tags: N-terminal GST; chain copies: 3; dsDNA, one strand shown. Summed up: as §1
Assay [4] addresses T2, SPIC (Homo sapiens, UniProt Q8N5J4 1-248).
T2 sequence: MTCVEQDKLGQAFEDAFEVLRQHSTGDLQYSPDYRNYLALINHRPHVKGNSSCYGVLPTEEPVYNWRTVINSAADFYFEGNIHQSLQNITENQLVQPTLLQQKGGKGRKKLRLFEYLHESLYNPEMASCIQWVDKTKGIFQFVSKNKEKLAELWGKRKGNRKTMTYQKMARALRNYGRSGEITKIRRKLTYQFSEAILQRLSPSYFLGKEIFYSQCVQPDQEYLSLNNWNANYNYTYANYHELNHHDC
The conditions noted are these: protein: recombinant; tags: N-terminal GST; dsDNA, one strand shown. In outline:
as §1

For assay [5], the target named is ELF4 (Homo sapiens, UniProt Q99607 1-663). The note with it: protein: recombinant; tags: N-terminal GST; dsDNA, one strand shown. In outline: as §1
Assay [6] addresses T3, ELK4 (Homo sapiens, UniProt P28324-2 1-405).
T3 sequence: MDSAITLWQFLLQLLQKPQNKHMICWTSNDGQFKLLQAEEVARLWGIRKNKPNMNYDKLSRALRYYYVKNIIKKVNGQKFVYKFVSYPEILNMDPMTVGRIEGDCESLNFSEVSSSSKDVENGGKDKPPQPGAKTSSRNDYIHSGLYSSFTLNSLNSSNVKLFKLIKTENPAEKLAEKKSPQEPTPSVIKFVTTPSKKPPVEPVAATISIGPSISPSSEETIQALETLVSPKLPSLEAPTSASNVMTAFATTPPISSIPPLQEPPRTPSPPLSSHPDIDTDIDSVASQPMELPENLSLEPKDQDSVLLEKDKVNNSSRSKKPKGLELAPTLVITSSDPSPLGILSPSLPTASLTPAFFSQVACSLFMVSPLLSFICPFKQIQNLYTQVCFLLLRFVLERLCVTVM
The note with it: protein: recombinant; tags: N-terminal GST; dsDNA, one strand shown. Summed up:
as §1

Assay [7] has as its target T4, ETV2 (Homo sapiens, UniProt O00321 1-342).
T4 sequence: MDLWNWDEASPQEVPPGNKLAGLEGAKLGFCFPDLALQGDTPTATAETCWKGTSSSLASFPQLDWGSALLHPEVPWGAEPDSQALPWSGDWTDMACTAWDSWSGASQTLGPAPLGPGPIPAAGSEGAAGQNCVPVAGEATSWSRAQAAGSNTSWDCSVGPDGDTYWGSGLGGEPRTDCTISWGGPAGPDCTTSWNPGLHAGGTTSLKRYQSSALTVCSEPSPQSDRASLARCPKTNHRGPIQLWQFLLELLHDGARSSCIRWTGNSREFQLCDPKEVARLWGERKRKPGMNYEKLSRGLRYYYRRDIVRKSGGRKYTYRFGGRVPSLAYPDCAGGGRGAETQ
The note with it: protein: recombinant; tags: N-terminal GST; dsDNA, one strand shown. In outline:
as §1

Assay [8] deals with T5, ELF3 (Homo sapiens, UniProt P78545 1-371).
T5 sequence: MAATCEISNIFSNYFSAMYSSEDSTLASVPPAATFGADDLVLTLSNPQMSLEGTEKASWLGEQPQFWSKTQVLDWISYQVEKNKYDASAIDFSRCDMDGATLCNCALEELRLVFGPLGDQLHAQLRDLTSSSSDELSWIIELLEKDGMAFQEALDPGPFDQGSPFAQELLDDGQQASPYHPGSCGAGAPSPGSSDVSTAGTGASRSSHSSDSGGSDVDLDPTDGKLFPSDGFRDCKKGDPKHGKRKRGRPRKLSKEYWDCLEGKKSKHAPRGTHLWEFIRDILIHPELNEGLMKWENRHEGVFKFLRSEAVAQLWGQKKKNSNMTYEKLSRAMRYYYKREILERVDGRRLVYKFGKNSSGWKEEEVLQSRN
The note with it: protein: recombinant; tags: N-terminal GST; dsDNA, one strand shown. In outline:
as §1

Assay [9] deals with CRX (Homo sapiens, UniProt O43186 1-299). The conditions noted are these: protein: recombinant; tags: N-terminal GST; dsDNA, one strand shown. In outline:
as §1

Assay [10] deals with ETV1 (Homo sapiens, UniProt P50549 1-477). The conditions noted are these: protein: recombinant; tags: N-terminal GST; dsDNA, one strand shown. In outline:
as §1

Assay [11] concerns the target T6, ERF (Homo sapiens, UniProt P50548 1-548).
T6 sequence: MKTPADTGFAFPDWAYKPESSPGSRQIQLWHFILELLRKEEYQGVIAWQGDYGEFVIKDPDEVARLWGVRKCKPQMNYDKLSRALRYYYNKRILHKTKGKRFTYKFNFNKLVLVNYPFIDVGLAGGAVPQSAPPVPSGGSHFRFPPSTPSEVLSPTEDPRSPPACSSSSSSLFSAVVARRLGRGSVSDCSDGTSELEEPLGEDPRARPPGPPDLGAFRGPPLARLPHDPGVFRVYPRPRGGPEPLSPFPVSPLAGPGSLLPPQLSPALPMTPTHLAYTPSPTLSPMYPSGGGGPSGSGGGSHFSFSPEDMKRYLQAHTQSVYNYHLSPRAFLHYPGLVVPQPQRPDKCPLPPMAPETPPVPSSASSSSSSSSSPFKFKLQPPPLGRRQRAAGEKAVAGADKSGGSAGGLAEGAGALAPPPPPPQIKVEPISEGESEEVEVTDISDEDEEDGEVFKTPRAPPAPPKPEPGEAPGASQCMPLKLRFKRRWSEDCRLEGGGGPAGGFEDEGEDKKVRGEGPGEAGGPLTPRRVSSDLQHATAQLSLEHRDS
The note with it: protein: recombinant; tags: N-terminal GST; dsDNA, one strand shown. In outline:
as §1

Assay [12] has as its target T7, ETV3L (Homo sapiens, UniProt Q6ZN32 1-361).
T7 sequence: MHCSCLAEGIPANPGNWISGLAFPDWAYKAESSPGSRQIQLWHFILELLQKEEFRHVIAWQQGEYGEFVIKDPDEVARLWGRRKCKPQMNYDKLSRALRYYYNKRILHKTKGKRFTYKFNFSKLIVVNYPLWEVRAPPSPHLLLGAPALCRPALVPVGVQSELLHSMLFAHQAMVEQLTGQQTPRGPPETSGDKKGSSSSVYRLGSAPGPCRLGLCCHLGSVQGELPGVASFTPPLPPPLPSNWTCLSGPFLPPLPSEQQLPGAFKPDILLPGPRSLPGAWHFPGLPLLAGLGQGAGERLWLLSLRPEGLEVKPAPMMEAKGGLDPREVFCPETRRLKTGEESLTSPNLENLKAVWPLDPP
The note with it: protein: recombinant; tags: N-terminal GST; dsDNA, one strand shown. In outline:
as §1

Assay [13] has as its target T8, ETS2 (Homo sapiens, UniProt P15036 1-469).
T8 sequence: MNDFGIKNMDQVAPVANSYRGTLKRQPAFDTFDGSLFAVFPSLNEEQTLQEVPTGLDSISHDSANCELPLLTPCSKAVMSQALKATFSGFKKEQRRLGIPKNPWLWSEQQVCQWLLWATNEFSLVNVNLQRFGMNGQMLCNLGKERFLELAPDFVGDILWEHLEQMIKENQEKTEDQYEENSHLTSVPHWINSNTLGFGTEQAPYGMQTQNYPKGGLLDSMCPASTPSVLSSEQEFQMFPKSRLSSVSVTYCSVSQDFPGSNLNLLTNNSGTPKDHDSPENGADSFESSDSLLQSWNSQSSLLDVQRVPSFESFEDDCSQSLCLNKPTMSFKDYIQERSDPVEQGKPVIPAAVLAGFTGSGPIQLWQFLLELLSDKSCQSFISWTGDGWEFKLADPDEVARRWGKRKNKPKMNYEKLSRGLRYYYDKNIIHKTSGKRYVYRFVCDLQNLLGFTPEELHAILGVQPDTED
The note with it: protein: recombinant; tags: N-terminal GST; dsDNA, one strand shown. Summed up:
as §1

Assay [14] deals with T9, SPDEF (Homo sapiens, UniProt O95238 1-335).
T9 sequence: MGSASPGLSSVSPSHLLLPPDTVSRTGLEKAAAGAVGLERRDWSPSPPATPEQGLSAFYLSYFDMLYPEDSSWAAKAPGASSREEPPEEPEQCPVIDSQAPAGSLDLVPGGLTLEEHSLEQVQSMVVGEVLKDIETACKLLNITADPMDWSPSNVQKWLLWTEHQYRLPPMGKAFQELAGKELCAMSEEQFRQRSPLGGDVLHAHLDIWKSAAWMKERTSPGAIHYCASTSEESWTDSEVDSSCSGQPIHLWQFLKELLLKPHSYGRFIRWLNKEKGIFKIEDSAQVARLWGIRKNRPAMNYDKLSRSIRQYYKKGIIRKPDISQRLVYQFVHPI
The note with it: protein: recombinant; tags: N-terminal GST; dsDNA, one strand shown. Summed up: as §1

Assay [15] deals with T10, ETV7 (Homo sapiens, UniProt Q9Y603 1-341).
T10 sequence: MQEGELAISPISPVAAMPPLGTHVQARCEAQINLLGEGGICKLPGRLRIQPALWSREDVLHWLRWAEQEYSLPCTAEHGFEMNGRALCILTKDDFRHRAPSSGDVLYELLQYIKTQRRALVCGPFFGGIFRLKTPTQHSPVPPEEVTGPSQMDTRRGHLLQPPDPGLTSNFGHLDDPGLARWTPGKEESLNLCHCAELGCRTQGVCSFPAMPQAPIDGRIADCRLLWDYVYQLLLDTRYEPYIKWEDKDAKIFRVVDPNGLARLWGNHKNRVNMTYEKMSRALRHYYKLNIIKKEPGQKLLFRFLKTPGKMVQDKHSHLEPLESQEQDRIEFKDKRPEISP
The note with it: protein: recombinant; tags: N-terminal GST; dsDNA, one strand shown. Summed up:
as §1

The target in assay [16] is T11, ELF5 (Homo sapiens, UniProt Q9UKW6-2 1-255).
T11 sequence: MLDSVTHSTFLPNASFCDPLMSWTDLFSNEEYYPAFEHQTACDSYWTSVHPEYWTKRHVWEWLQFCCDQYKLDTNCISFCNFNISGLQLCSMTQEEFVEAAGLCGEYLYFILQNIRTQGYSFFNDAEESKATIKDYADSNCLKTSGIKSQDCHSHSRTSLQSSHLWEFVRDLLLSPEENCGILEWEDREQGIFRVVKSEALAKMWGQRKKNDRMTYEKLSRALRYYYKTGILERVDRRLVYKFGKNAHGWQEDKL
The conditions noted are these: protein: recombinant; tags: N-terminal GST; dsDNA, one strand shown. In outline:
as §1

In assay [17] the target is T12, ETV3 (Homo sapiens, UniProt P41162-2 1-143).
T12 sequence: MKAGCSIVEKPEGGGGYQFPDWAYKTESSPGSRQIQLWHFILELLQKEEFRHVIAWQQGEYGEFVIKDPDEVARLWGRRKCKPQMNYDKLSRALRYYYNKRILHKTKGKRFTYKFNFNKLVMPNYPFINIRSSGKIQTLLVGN
The conditions noted are these: protein: recombinant; tags: N-terminal GST; dsDNA, one strand shown. In outline: as §1

For assay [18], the target named is ETV6 (Homo sapiens, UniProt P41212 1-452). The conditions noted are these: protein: recombinant; tags: N-terminal GST; dsDNA, one strand shown. In outline: as §1
Sequence of ETV6 (P41212 whole entry): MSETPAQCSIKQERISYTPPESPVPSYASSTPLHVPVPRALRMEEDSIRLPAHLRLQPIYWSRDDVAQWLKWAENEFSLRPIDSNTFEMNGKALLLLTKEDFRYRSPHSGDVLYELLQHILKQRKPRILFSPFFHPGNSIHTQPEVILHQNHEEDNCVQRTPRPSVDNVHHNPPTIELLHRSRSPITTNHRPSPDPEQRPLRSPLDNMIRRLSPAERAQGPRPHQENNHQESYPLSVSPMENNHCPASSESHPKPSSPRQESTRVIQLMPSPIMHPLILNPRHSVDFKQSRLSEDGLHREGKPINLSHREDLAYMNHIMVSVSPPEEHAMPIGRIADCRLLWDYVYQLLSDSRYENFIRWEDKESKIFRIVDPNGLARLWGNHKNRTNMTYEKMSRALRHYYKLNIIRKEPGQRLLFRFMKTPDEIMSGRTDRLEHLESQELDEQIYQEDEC

Sequence of ETV1 (P50549 whole entry): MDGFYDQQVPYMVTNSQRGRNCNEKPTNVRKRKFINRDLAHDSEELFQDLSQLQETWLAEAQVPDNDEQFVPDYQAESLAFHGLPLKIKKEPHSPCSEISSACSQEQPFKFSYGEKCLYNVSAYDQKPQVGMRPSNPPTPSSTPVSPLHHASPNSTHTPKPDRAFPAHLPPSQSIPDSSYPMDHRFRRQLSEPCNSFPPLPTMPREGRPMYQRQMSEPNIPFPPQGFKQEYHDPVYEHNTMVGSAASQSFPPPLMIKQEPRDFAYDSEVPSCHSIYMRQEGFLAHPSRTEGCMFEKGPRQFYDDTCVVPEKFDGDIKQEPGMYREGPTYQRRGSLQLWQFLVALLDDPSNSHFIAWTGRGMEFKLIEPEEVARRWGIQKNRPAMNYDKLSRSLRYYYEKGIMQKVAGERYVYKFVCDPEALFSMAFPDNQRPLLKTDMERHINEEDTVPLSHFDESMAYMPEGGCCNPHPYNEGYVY
Sequence of CRX (O43186 whole entry): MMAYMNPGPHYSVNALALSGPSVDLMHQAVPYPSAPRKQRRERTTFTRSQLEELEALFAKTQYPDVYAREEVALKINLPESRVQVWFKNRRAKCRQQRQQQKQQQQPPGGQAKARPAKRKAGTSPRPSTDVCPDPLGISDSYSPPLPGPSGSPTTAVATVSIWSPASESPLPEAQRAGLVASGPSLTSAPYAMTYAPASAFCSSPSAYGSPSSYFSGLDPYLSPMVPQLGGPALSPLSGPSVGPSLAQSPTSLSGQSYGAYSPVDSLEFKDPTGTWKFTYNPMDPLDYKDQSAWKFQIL
Sequence of ELF4 (Q99607 whole entry): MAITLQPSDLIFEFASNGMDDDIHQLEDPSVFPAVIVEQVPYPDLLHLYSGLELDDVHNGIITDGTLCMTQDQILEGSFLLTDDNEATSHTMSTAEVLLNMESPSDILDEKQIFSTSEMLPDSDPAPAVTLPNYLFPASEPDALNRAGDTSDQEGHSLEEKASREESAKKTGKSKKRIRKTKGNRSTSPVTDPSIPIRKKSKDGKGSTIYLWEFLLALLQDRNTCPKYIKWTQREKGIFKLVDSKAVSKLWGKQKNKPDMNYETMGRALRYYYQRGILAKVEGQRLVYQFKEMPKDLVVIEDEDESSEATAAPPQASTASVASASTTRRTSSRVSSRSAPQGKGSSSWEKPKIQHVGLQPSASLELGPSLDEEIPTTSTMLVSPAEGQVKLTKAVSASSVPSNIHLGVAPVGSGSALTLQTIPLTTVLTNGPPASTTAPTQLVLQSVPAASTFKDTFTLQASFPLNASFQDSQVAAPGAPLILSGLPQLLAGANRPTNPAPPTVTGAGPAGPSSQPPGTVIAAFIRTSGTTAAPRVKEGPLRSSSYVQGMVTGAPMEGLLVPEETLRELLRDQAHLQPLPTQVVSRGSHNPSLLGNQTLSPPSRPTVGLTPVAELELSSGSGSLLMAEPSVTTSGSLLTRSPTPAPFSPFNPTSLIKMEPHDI
Sequence of ETV5 (P41161 whole entry): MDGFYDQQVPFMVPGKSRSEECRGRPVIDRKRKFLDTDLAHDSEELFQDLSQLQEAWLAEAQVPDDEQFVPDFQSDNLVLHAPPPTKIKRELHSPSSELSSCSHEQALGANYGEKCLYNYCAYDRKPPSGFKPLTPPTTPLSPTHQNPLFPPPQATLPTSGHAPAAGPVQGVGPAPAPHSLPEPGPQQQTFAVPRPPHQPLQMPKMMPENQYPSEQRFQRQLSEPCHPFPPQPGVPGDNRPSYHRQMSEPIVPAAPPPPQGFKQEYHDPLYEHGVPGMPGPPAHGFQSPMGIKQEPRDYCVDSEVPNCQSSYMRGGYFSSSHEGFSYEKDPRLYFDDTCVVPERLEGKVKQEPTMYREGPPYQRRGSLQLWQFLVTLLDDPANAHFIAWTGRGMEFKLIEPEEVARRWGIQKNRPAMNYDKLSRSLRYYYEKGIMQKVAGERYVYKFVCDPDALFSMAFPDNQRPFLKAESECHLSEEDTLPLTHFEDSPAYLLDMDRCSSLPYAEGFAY
Sequence of HSF1 (Q00613 whole entry): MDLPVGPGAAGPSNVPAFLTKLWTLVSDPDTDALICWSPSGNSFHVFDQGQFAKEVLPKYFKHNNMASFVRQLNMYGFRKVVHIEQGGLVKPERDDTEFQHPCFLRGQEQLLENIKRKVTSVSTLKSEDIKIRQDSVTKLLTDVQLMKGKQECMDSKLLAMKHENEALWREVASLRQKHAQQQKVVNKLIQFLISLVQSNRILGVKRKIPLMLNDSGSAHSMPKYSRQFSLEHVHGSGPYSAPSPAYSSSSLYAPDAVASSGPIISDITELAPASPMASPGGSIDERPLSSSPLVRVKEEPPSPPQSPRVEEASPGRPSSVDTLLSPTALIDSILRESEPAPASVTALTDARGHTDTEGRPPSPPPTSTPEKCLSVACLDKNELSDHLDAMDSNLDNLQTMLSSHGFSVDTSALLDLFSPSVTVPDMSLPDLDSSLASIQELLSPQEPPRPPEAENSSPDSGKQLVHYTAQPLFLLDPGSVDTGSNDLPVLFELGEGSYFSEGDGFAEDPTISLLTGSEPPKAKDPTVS

For GATGTA, the binding signal was 1.4 fold enrichment (6-mer frequency, TF over GST control) in assay [1]; 1.37 fold enrichment (6-mer frequency, TF over GST control) in assay [2]; 1.01 fold enrichment (6-mer frequency, TF over GST control) in [3]; 1.12 fold enrichment (6-mer frequency, TF over GST control) in assay [4]; 1.33 fold enrichment (6-mer frequency, TF over GST control) in [5]; 1.28 fold enrichment (6-mer frequency, TF over GST control) in [6]. In addition, the binding signal in [7] is 1.18 fold enrichment (6-mer frequency, TF over GST control); in [8], 1.53 fold enrichment (6-mer frequency, TF over GST control); in [9] it was 1.06 fold enrichment (6-mer frequency, TF over GST control); in assay [10], 1.33 fold enrichment (6-mer frequency, TF over GST control); in [11] it was 1.18 fold enrichment (6-mer frequency, TF over GST control); in assay [12], 1.39 fold enrichment (6-mer frequency, TF over GST control). Further, the binding signal in assay [13] was 1.49 fold enrichment (6-mer frequency, TF over GST control); in [14], 2 fold enrichment (6-mer frequency, TF over GST control); in assay [15], 1.43 fold enrichment (6-mer frequency, TF over GST control); in [16] it was 1.38 fold enrichment (6-mer frequency, TF over GST control); in assay [17], 1.39 fold enrichment (6-mer frequency, TF over GST control); in assay [18] it was 1.35 fold enrichment (6-mer frequency, TF over GST control).

For the origin of these results see paper PMC7862700, “An all-to-all approach to the identification of sequence-specific readers for epigenetic DNA modifications on cytosine”.
